High-throughput results deposited in PubChem BioAssay by National Center for Advancing Translational Sciences (NCATS).
D1 potentiator = Potentiators of Human D1 Dopamine Receptor: qHTS; HEK293 TREx D1 cells, calcium flux, dopamine EC20 potentiation; potentiation, % at 10 µM; hit rate 0.036% among 360,000; in the data active means potentiation above about 30%; further: 0% is about no effect
TRHR enhancer = qHTS for Small Molecule Agonists and Allosteric Enhancers of Human TRH Receptor: Primary Screen for Enhancers. TRHR cells, fluo-8 calcium fluorescence, EC20 TRH enhancement. enhancement, % at 2 µM. hit rate 0.66% among 360,000. AID 493056, 2011; in the data active means enhancement above about 30%; further: 0% is about no effect
Target sequence (P34981 whole entry, looked up): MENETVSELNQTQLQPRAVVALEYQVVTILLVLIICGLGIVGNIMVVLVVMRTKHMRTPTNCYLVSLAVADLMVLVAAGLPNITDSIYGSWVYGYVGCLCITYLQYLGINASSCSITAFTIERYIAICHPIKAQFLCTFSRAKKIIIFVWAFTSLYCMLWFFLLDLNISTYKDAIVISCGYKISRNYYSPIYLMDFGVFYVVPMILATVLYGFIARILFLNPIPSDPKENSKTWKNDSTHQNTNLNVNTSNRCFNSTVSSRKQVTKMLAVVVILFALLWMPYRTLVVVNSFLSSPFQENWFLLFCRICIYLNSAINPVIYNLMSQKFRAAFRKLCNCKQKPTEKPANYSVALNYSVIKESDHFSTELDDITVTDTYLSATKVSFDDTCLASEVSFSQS
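TRHR-expressing cells loaded with fluo-8 calcium dye were read kinetically (ex 480/em 530) during compound addition, then stimulated with an EC20 of TRH (10 nM final). Enhancement of the Gq-mediated intracellular calcium response was scored.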
D1 antagonist = Antagonist of Human D 1 Dopamine Receptor: qHTS. hit rate 3.2% among 360,000. HEK293 TREx D1 cells, calcium flux, dopamine EC80; active compounds read low. AID 504652, 2011. D(1A) dopamine receptor (Homo sapiens), P21728. activity change, negative = inhibition, % at 10 µM; in the data active means activity change below about -30%; further: on the % scale 0 is the no-effect control and ±100 the full control effect
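Compound effects on dopamine-evoked calcium signalling were measured in tetracycline-induced HEK293 Trex D1 cells. Dopamine at EC80 followed a 180 s compound pre-read, and fluorescence was tracked kinetically for 180 s more.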
D1 agonist = Allosteric Agonists of the Human D1 Dopamine Receptor: qHTS; D(1A) dopamine receptor (Homo sapiens), P21728; hit rate 1% among 360,000; HEK293 T-REx D1 cells, calcium flux, agonist mode; AID 504660, 2011; activation, % at 2 µM; further: 0% is about no effect
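Tetracycline-induced HEK293 TREx D1 cells, force-coupled to calcium signalling, were dye-loaded with a no-wash calcium kit. Compound was pin-added after a 10 s baseline. Fluorescence was read kinetically at 1 cycle/s for 180 s, with calcium rises flagged as agonism.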
TRHR ag = qHTS for Small Molecule Agonists and Allosteric Enhancers of Human TRH Receptor: Primary Screen for Agonists | Thyrotropin-releasing hormone receptor (Homo sapiens), P34981 | TRHR cells, calcium flux fluo-8, FDSS agonist mode | activation, % at 2 µM | hit rate 0.18% among 360,000 | AID 493084, 2011; further: 0% is about no effect
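Fluo-8-loaded TRHR cells; 10 s baseline, compound added, kinetic Ca2+ fluorescence read 1/s, agonist mode.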
Numbers without * were called inactive; . = not tested or not shown. Rows were chosen to be rich in hits. Some 4.6% of all compounds tested hit in one or more screens of this group. Unless noted, no stated cut-off is given here; in the data, active means activation above about 30%; inactive means the rest.

SMILES	D1 potentiator	TRHR enhancer	D1 antagonist	D1 agonist	TRHR ag
CCc1cc(C(=O)Nc2sc(C)c(CC)c2C#N)no1	1	11	1	0	0
COc1cc(C)c(Cl)cc1S(=O)(=O)N1CCCC1	-7	-4	-34*	1	0
CCc1nc(SCC(=O)N2CCCC2)c2ccccc2n1	-6	3	-1	0	0
CCOC(=O)N1CCC(NC(=O)C2CCN(S(=O)(=O)c3cccc4cccnc34)CC2)CC1	-4	-14	-7	3	-1
COc1cccc(-n2c(=O)c3sc4ccccc4c3n(CC(=O)NC3CCCCC3)c2=O)c1	-1	8	4	7	-2
CCSc1nn(CC(=O)Nc2cccc(CC)c2)c(N)c1S(=O)(=O)c1ccccc1	-1	-1	-1	7	0
O=C(CCCCCn1c(=S)[nH]c2ccc(N3CCOCC3)cc2c1=O)NC1CCN(Cc2ccccc2)CC1	-8	3	-32*	0	-1
CN1CCN(C(=O)C(=O)Nc2c3c(nn2-c2cccc(Cl)c2)CSC3)CC1	2	10	.	2	0
CCCn1nc(NC(=O)c2cccc(Cl)c2)c2cc3cccc(C)c3nc21	0	2	-9	1	0
COc1cccc(CNC(=O)c2cc(C)nc3ccccc23)c1	-6	10	-39*	3	-1
Oc1ccc(Cl)cc1C1C=C(c2ccc3c(c2)OCO3)NC(c2cc(Br)ccc2F)N1 (centres undefined)	-2	-2	-9	31*	2
Cc1ccccc1Oc1cc(NC(=O)CCCn2nc(C)c([N+](=O)[O-])c2C)cc([N+](=O)[O-])c1	-5	-1	-22	1	0
O=C(CCCOc1ccc(Cl)cc1Cl)N1CCc2ccccc2C1	-5	13	0	33*	0
CC(C)COc1ccc(C(=O)Nc2ccc(NC(=O)c3ccco3)cc2)cc1	-1	-1	-35*	3	0
NC(=O)CS(=O)(=O)c1nc2ccccc2n1Cc1ccccn1	-3	-1	-38*	1	0
COCCNc1c(-c2ccc(OC)c(OC)c2)nc2ccc(Cl)cn12	2	4	32	0	0
O=C(Oc1ccc(F)cc1)c1nc(SCc2ccc(F)cc2)ncc1Cl	1	-2	3	2	1
CCOc1ccccc1CNC(=O)CCn1c(=O)c2cccn2c2ccc(F)cc21	-4	-2	7	-1	0
COc1ccccc1-c1cc(NC(=O)COc2ccccc2Cl)n(-c2ccccc2)n1	-4	-4	-7	2	0
COc1cccc(CN2CCc3ccc(NC(=O)CCc4ccc(C)cc4)cc3C2)c1O	3	7	-31*	2	0
O=C(O)Cc1cc(F)c(S(=O)(=O)N2CCN(S(=O)(=O)c3ccc4c(c3)OCCO4)CC2)cc1F	3	3	-42*	0	-3
Cc1ccc(OCc2nc(C#N)c(NCCCn3ccnc3)o2)cc1	-6	-3	-10	-1	0
COc1ccc(Sc2ncnc3onc(C)c23)cc1	-3	-1	-42*	-1	1
CCC(=O)N1CCc2cc(S(=O)(=O)NC(Cc3ccccc3)C(=O)Nc3ccc(C)cc3)ccc21 (centres undefined)	0	-1	0	5	0
COc1ccc(/C=N/NC(=O)CNS(=O)(=O)c2ccccc2)cc1	-6	6	-38*	0	0
c1ccc(Cc2nnc3sc(-c4cccnc4)nn23)cc1	7	9	-7	5	0
CCCCCCCCCCOC(=O)Cn1c(COc2ccccc2OC)[n+](C)c2ccccc21	17	-26	-23	183*	-1
